Most compounds without a hit are left out; they make up all but 3.5% or so of the library.
Pf apPOL inh = Pf-apPOL DNA polymerase inhibition; Recombinant Pf-apPOL, molecular beacon fluorescence, 1.5 h; inhibition, % at 10 µM; hit rate 0.25% among 210,000; AID 1794808
mHTT CaM bind = mHTT-calmodulin interaction abrogation; inhibition, % at 15 µM; P42858; hit rate 3.6% among 190,000; AlphaScreen His-mHTT/GST-CaM binding, luminescence
Of the large screens only hits and unclear results are named; the others gave an inactive call; ! = a repeat was not active. No stated cut-off is given here; in the data, active means inhibition above about 50%; inactive means the rest.

Cc1ccc(-c2noc(C3CCN(CC(=O)Nc4cc(F)ccc4C)CC3)n2)cc1	none
COc1ccc(-c2nc3c(c(=O)[nH]2)CCN(C(=O)C(C)(C)C)C3)cc1	none
Cc1ccc(NC(=O)Cc2nc(-c3ccccn3)n[nH]2)c(C)c1	mHTT CaM bind 86
COc1cc(OC)cc(C2=NC3(CCCC3)N(C(=O)c3cc(OC)c(OC)c(OC)c3)C2=S)c1	mHTT CaM bind 52
COc1ccc(/C=C2\C(=O)Nc3ccc(Br)cc32)cc1OC	mHTT CaM bind 90.0
CCOC(=O)c1c(-c2ccccc2)oc2c1cc(OC(=O)c1ccccc1OC)c1ccccc12	none
Cc1ccccc1C(=O)N1CCc2c(nc3cc(-c4ccccc4)[nH]n3c2=O)C1	none
Cc1ccc2nc3c(C(=O)N4CCN(Cc5ccccc5)CC4)cccn3c(=O)c2c1	mHTT CaM bind 83.6
O=C1OCCN1C(=O)[C@H]1[C@H](c2ccccc2)C(c2cccc(Cl)c2)=NN1c1ccc(Br)cc1	none
CCn1c(=O)c(N2CCCC(C(=O)NC3CCCCCCC3)C2)nc2ccccc21 (configuration not stated)	mHTT CaM bind 63.5
COc1ccc(C(=O)Nc2nccn(-c3ccc(C(C)C)cc3)c2=O)cc1	none
O=C1CCC(=O)N1c1ccc(NC2CCCc3ccccc32)c([N+](=O)[O-])c1 (configuration not stated)	mHTT CaM bind 66
O=C(CCc1nc2ccccc2n(Cc2c(F)cccc2Cl)c1=O)NCc1ccccc1	mHTT CaM bind 55.0
CC1(C)CCCC(C)(C)N1CC(O)COCC1CC2CCC1C2 (configuration not stated)	none
COc1ccc(N2CCN(C(=O)c3cn4c(n3)CN(CC(C)C)CC4)CC2)cc1	none
COc1ccc(NC(=O)CCC2CCCN(c3cc(NC4CC4)ncn3)C2)c(OC)c1 (configuration not stated)	mHTT CaM bind 59.7
O=C(c1cc2ccccc2[nH]1)N1CCC2(CC1)NC(=O)N(Cc1ccc(F)cc1)C2=O	mHTT CaM bind 70.2
Cc1[nH]c2ccccc2c1C=Nc1c(-c2ccco2)nc2ccccn12	mHTT CaM bind 91.0
CCOC(=O)Oc1ccc2c(=O)c(-c3ccccc3Cl)coc2c1	none
COc1ccc(-c2nnc(-c3cccc([N+](=O)[O-])c3)o2)cc1	none
O=[N+]([O-])c1cc(C=Nc2ccc(N3CCOCC3)cc2)ccc1Br	none
COc1ccc(CCNC(=O)C2CC3c4ccccc4C2c2ccccc23)cc1OC (configuration not stated)	none
COc1ccc(C2=NN(C(=O)c3ccccc3Cl)C(c3cccc([N+](=O)[O-])c3)C2)cc1 (configuration not stated)	none
Cc1cc(=O)n(CC(=O)Nc2ccccc2)c(N2CCCCC2)n1	none
CN(CCCNC(=O)C1CCN(c2ccncc2)CC1)c1ccccc1	none
CC(=O)N1CCC(C(=O)N2CCCCC2c2nncn2CC2CC2)CC1 (configuration not stated)	none
C=CCNC(=O)C1Cc2ccccc2N2CCN(c3cc(Cl)ccc3OC)CC12 (configuration not stated)	mHTT CaM bind 55
O=C1NC(=Nc2ccccc2Cl)S/C1=C/c1cccc(C(=O)O)c1	none
Cn1nc(COCc2ccccc2)c2c1CCN(S(=O)(=O)c1ccc(F)cc1)C2	none
COc1ccc(-c2cc3c(c4c2ccn4C)C2CCC3C2)cc1OC (configuration not stated)	mHTT CaM bind 74
O=c1c2scc(-c3ccc(F)cc3)c2ncn1Cc1ccccn1	none
Cc1c(Cc2ccccc2)sc(NC(=O)CCc2ccccc2)c1C(N)=O	mHTT CaM bind 52
CCOc1cc(C=C2C(=O)c3ccccc3C2=O)ccc1OC(C)C(=O)O (configuration not stated)	none
O=C(Nc1ccc(-c2cnco2)cc1)c1csc([N+](=O)[O-])c1	none (no result: mHTT CaM bind)
Cc1ccc2c(c1)c1c3n2CCN(C=O)C3CCC1 (configuration not stated)	none
O=C(C1CCCC1)N1CCN(Cc2nnnn2-c2ccccc2)CC1	none
OCC[n+]1c(-c2ccc(Br)cc2)csc1Nc1ccccc1	mHTT CaM bind 88
CCOC(=O)C(=O)NC1CCCCC1	none
CC(=O)N1CCCC(c2ccnc(Nc3cccc(C)c3)n2)C1 (configuration not stated)	none
COc1cc(C2C(C#N)=C(N)Oc3n[nH]c(C(F)(F)F)c32)cc(OC)c1OC (configuration not stated)	none
COc1cc(-c2nc3ccccn3c2N=Cc2cn[nH]c2-c2ccc(F)cc2)ccc1O	mHTT CaM bind 56.0
O=C1CSC(c2cc3c(cc2[N+](=O)[O-])OCO3)N1c1ccccc1F (configuration not stated)	none
O=C1Nc2ccccc2SC1c1ccccc1 (configuration not stated)	none (no result: mHTT CaM bind)
COc1cc(/C=C2\C(=O)NN(c3ccc(I)cc3)C2=O)cc(OC)c1O	mHTT CaM bind 61
COCCNC(=O)c1ccc(C(C)C)cc1	Pf apPOL inh 67
CC(=O)Nc1ccc(CC(=O)N2CCCC2c2nc(-c3cccc(C)c3)no2)cc1 (configuration not stated)	none
COc1cccc2c1OC1(C)CC2NC(=O)N1c1cccc(C(=O)O)c1 (configuration not stated)	none
CCCCNC(=S)N1CCc2cc(OC)c(OC)cc2C1COc1ccc(C(C)C)cc1 (configuration not stated)	none
CCc1onc(C)c1C1CCCN1C(=O)c1ccc2c(c1)OCO2 (configuration not stated)	none
COC1=CC(=Cc2c(N)n3nc(-c4ccccc4C)sc3nc2=O)C=CC1=O	mHTT CaM bind 57
CC(NC(=O)C1CCN(c2cc(N3CCSCC3)ncn2)CC1)c1ccccc1 (configuration not stated)	none
CCc1[nH]nc2c1C1(C(C#N)=C(N)O2)c2ccccc2-c2ccccc21	none
CCOc1cc2c(c([N+](=O)[O-])c1)NC(c1ccccc1)C1CC=CC21 (configuration not stated)	mHTT CaM bind 57.0
CCOc1ccc(NC(=O)C2CC(=O)N(CCc3c[nH]c4ccc(F)cc34)C2)cc1 (configuration not stated)	none
CCOC(=O)c1ccccc1NC(=O)CSc1nnc(-c2c[nH]c3ccccc23)n1C	none
CCOc1cc(CNc2ccccc2SC)ccc1O	none
COc1ccc(/C=C2\C(=O)Nc3ccc(Br)cc32)cc1	none
O=[N+]([O-])c1ccc(Cl)cc1Sc1nc2ccccc2[nH]1	none
O=C(Cc1csc(SCC(=O)c2cccs2)n1)NCCc1c[nH]c2ccccc12	none
O=C(CN1CCCC1)N1N=C(c2cccc(F)c2)CC1c1ccc2c(c1)OCO2 (configuration not stated)	mHTT CaM bind 98
Cn1c(=O)cc2c3c(c(N4CCCCC4)ccc31)C(=O)c1ccccc1-2	mHTT CaM bind 55.0
CC1C(=O)C(C)C(c2ccc(F)cc2)NC1c1ccc(F)cc1 (configuration not stated)	none
CCC(C)c1ccc(NC(=O)COc2ccccc2OC)cc1 (configuration not stated)	none
Cc1ccccc1C(=O)NC1CCCN(c2cc(-c3ccncc3)[nH]n2)C1 (configuration not stated)	none
Cc1c(C#N)sc2nc(-c3ccccc3)nc(N=CN(C)C)c12	none
N#C/C(=C\c1ccc([N+](=O)[O-])cc1)c1nc(C2CC2)cs1	Pf apPOL inh 55.4
N#Cc1cc2c(N)c(C(=O)Nc3ccccc3Oc3ccccc3)sc2nc1N	mHTT CaM bind 81
COc1ccc(C2=NN(CC(=O)NCc3ccccn3)C(=O)CC2)cc1	none

Screens deposited in PubChem by University of Kansas High Throughput Screening Laboratory.
